Structures are written as SMILES. Hit rate of the full screen: of about 190,000 compounds, about 200 (0.11%) were called active. The sample as a whole holds a higher share of actives than the screen did. A number with no mark means an inactive call. Rule as the data show it: active = inhibition above about 40%.

Chain of Induced myeloid leukemia cell differentiation protein Mcl-1 (Homo sapiens) (Q07820 whole entry, looked up): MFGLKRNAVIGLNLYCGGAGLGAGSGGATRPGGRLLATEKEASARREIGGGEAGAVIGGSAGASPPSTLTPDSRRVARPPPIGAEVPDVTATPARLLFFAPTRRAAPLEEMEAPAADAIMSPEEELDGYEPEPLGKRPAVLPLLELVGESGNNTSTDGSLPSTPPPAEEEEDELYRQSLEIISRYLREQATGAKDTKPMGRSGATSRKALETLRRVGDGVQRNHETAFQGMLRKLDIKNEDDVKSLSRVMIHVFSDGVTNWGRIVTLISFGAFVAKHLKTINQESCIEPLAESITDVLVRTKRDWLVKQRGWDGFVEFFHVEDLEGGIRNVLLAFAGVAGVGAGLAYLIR

The assay addresses Induced myeloid leukemia cell differentiation protein Mcl-1 (Homo sapiens) (UniProt Q07820). As to the kind of experiment: Mcl-1/Bim interaction disruptors – biochemical, bead-based flow cytometry, multiplex, primary screen (AID 1009).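 Also: 0% = no compound tracer wells and 100% = peptide blocker.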 As to conditions: Bim peptide-Mcl-1 binding, at 10 µM, stronger effect = higher value.
In general, inhibition refers to the change of the read-out against control, counted positive when it falls. Consider `COc1cccc(NC(=S)C(C#N)=C2N(C)c3ccccc3N2C)c1`, for which the inhibition was -1%.
With `CSc1ccc(/C=C/C(=O)NC23CC4CC(CC(C4)C2)C3)cc1` the figure was -2%; with `CCCCC1S/C(=N/N=C/c2cccs2)NC1=O` (configuration not stated), -1%.
For `Cc1c(C(=O)NC(=S)NCc2cccnc2)oc2ccccc12`, the inhibition was 0%.
For `COc1ccc2oc(=O)c(C(=O)N3CCCC3)cc2c1` the value was 3%; for `CCC1(CC)NC(=O)N(Cc2nc3ccccc3s2)C1=O`, -2%; for `COCCNC(=O)NC(=O)COC(=O)C1(c2ccc(Cl)cc2)CC1`, 0%.
Turning to `CC(C)(C)NC(=O)c1ccc(Cn2cc(C(F)(F)F)ccc2=O)cc1`, the inhibition was -1%.
Turning to `Cc1ccc2nc(C)cc(N/N=C/c3ccc(F)cc3)c2c1`, the inhibition is 0%.
For the compound `Cc1ccccc1NC(=O)Cn1c(=O)n(CC2CCCO2)c(=O)c2ccccc21` (configuration not stated), the inhibition was -1%.
With `Cc1ccc2c(CC(=O)NCc3cccs3)coc2c1` the figure was -3%; with `CC(C)C(=O)NCc1cc(-c2ccc(Cl)cc2)no1`, -2%; with `Cc1c(Cc2ccccc2)c(=O)oc2cc(OCC(N)=O)ccc12`, 0%.
Consider `O=c1cc(CO)oc(C(Nc2cccc([N+](=O)[O-])c2)c2ccccn2)c1O` (configuration not stated), for which the inhibition is -4%.
In the case of `Cc1ccc(CN2CCN(Cc3ccccc3-c3ccco3)CC2CCO)o1` (configuration not stated), the inhibition was -1%.
For `COc1ccc([N+](=O)[O-])cc1NC(=O)CC1SC(=Nc2cccc(C)c2C)N(/N=C(\C)c2ccc(C)cc2)C1=O` (configuration not stated), the inhibition is -1%.
For `O=C(Cn1c2[n+](c3ccc(C(F)(F)F)cc31)CCCCC2)Nc1c(F)cccc1F` the value was 2%; for `COc1cccc(NC(=O)CS(=O)(=O)c2cn(CC(=O)N3CCOCC3)c3ccccc23)c1`, 1%.
With `Cc1ccc(C(=O)COC(=O)c2cccc(N3C(=O)c4c(C)nc5ccccc5c4C3=O)c2)cc1C`, the inhibition was -5%.
With `COCCNC(=O)COc1ccccc1C` the figure was 2%.
With `NC(=O)c1ccc(N2CCOCC2)nc1` the figure was 1%.
With `CCCn1c(C(O)c2cc(OC)ccc2OC)nc2ccccc21` (configuration not stated) the figure was 80% (active); with `CCO[C@H]1OC(C(=O)N2CCOCC2)=C[C@@H](c2ccc3c(c2)OCO3)[C@@H]1CCCO`, -2%; with `Cc1ccc(S(=O)(=O)N(C)CC(=O)OCC(=O)N2CC(=O)Nc3ccccc32)cc1`, 1%.
For the compound `COCCNC(=O)CCCn1c(=O)c2ccccc2n(Cc2cccc([N+](=O)[O-])c2)c1=O`, the inhibition was 0%.
Turning to `COc1ccc(/C=N/OCC(=O)N(Cc2ccccc2)c2ccccc2C(=O)O)cc1`, the inhibition was -1%.
For `O=C(COC(=O)Cn1cnc2ccccc2c1=O)NCC12CC3CC(CC(C3)C1)C2` the value was -4%; for `CC(=O)Nc1ccc(NC(=S)NC(=O)c2ccc([N+](=O)[O-])c(C)c2)cc1`, 2%.
With `CCOC(=O)CN1CCC(c2ccccc2)CC1` the figure was 2%.
Consider `C=C(C)C1CC=C(C)/C(=N\NC(=O)CNc2ccccc2OC)C1` (configuration not stated), for which the inhibition is 0%.
With `COc1ccnc(Oc2ccccc2)c1-c1ncn[nH]1` the figure was -2%.
With `COC(=O)c1ccc(NC(=O)CSc2nncc3ccc(OC)c(OC)c23)cc1` the figure was 1%.
Take `CC1(C)CN(c2ccc(-c3ccnc4ncnn34)cc2)C1=O`: the inhibition was -1%.
In the case of `CN(C)c1ccc(C(CC(=O)O)C(=O)O)cc1` (configuration not stated), the inhibition is -1%.
With `CCCc1nc2c([nH]1)C(c1cccnc1)C(C#N)=C(N)O2` (configuration not stated) the figure was -3%; with `COc1cc(NC(=S)N2CCCC(C)C2)c(OC)cc1Cl` (configuration not stated), -5%.
Regarding `O=C(COc1nc2ccccc2nc1N1CCOCC1)NCC(F)(F)F`, the inhibition is -3%.
With `CCOC(=O)c1cc2c(nc1NC(=S)Nc1ccccc1)CC(C)(CC)OC2` (configuration not stated) the figure was -5%.
With `Cc1ccc(C(=O)NC(=S)Nc2ccc3[nH]c(=O)[nH]c3c2)cc1C` the figure was -2%.
For `CC(C)N(C)C(=O)CCc1nnc(CCc2c[nH]c3ccccc23)o1`, the inhibition was -3%.
With `CC1(C)CC(=O)C(C2c3ccccc3S(=O)(=O)c3ccccc32)C(=O)C1` the figure was -1%; with `Cc1cc(=O)oc2c1c(C)nn2-c1ccc(Cl)cc1`, 2%; with `COc1ccc(C(=O)NC2(C(F)(F)F)NC(=O)N(CCCc3ccccc3)C2=O)c(OC)c1OC` (configuration not stated), -3%.
For `CCc1cc(C(=O)OC)c(NC(=O)CC2Sc3ccc(C(F)(F)F)cc3NC2=O)s1` (configuration not stated) the value was -1%; for `CCN(CC)c1ccc(C(=O)N/N=C(\C)c2cccc(OC)c2)cc1`, 1%; for `CC(=O)N/N=C/c1cc2c(cc1[N+](=O)[O-])OCO2`, -2%.
With `O=C(Nc1ccc2oc(-c3ccccc3F)nc2c1)c1ccco1` the figure was -3%; with `NS(=O)(=O)c1ccc(NC(=O)COC(=O)c2ccco2)cc1`, 1%.
With `Cc1ccc(NN=Nc2nc3c([nH]2)c(=O)n(C)c(=O)n3C)cc1`, the inhibition is -7%.
With `Cc1nc2cc(NCc3cccs3)ccc2n1C` the figure was -1%.
In the case of `Cc1nc2ccccc2c(C)c1C(=O)c1ccc(F)cc1`, the inhibition was 0%.
With `CCCN=C1NC(=O)C(CC(=O)NCCc2ccc(OC)c(OC)c2)S1` (configuration not stated) the figure was -11%.
With `Cc1ccc(OCC(=O)NNC(=S)NCc2ccccc2)cc1` the figure was 0%.
Consider `Cc1ccc(S(=O)(=O)N(C)CC(=O)N2CCc3ccccc32)cc1`, for which the inhibition is 41% (active).
With `CC(=O)NC(NC(=S)Nc1c(C)n(C)n(-c2ccccc2)c1=O)C(Cl)(Cl)Cl` (configuration not stated), the inhibition is 0%.
For `CC1CCC(C(C)C)C(=O)/C1=C\c1ccc(NC(=O)CCC(=O)O)cc1` (configuration not stated) the value was 0%.
Consider `CC(=O)c1ccccc1NC(=O)CC1(CC(=O)O)CCCCC1`, for which the inhibition was 0%.
For the compound `CCOc1cccc(/C=C/c2ccc3ccccc3n2)c1OC(C)=O`, the inhibition is 0%.
For `CN(CC(=O)NC1CCCC1)S(=O)(=O)c1cnc[nH]1` the value was -8%; for `N#CCOc1ccc(C2=NO[C@@H]3[C@@H]4C[C@@H]([C@H]5C(=O)N(c6ccc7c(c6)OCO7)C(=O)[C@@H]45)[C@H]23)cc1`, -7%.
Consider `CN(C)C(=O)c1cccn(Cc2cccc(C(F)(F)F)c2)c1=O`, for which the inhibition is 0%.
With `O=C(NCCCN1CCOCC1)c1ccc(N2CCCC2)c([N+](=O)[O-])c1` the figure was 0%.

The record behind these values is PubChem BioAssay AID1009 (NMMLSC, 2008).
